Results reported in PubChem BioAssay AID1626 (SRMLSC, 2009).
About 2,000 (0.91%) of roughly 220,000 compounds were called active. Not shown: some 2% with an inconclusive outcome. No stated cut-off is given here; in the data, inconclusive means inhibition above about 80% without an active follow-up result; inactive means below that; test concentration not stated here. These entries were drawn from the full list. Measured potencies and affinities stand elsewhere.

Assay: M. tuberculosis H37Rv growth inhibitors, H37Rv strain (AID 1626);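 further: bacteria incubated seven days before Alamar blue readout; 0% = bacteria only wells and 100% = bacteria with antibiotic wells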
Conditions: hits give high values, concentration not given here

Compound | inhibition
COc1cc(CNC2CCCCCC2)cc(OC)c1 | 9.94% (inactive)
Cc1nc(-c2ccc(Cl)cc2)sc1C(=O)NNC(=O)C(C)C | -5% (inactive)
CCC1CCCCN1C(=O)COc1c(Br)cc(Br)c2cccnc12 (centres undefined) | -13.3% (inactive)
CCn1nc(C(=O)Nc2ccc(S(=O)(=O)Nc3ncccn3)cc2)c2ccccc2c1=O | 1.39% (inactive)
CCN(CC)S(=O)(=O)c1cc(NC(=O)COC(=O)CCc2nc3ccccc3s2)ccc1C | 0.37% (inactive)
CCOc1ccc(NC(=O)Cn2c(=O)n(CC3CCCO3)c(=O)c3ccccc32)cc1 (centres undefined) | 0.09% (inactive)
COc1cccc2cc(C(N)=O)/c(=N/NC(=O)COc3ccc(Cl)cc3)oc12 | 1.32% (inactive)
CC(C)c1ccc(NC(=O)COc2nnc(-c3cccs3)c(-c3cccs3)n2)cc1 | 3.94% (inactive)
O=C(CSc1ccccn1)c1ccc(F)cc1 | -5.01% (inactive)
O=C(CSc1ccc(-c2ccccn2)nn1)c1ccc([N+](=O)[O-])cc1 | 9.1% (inactive)
CCC(Sc1nc2ccccc2c(=O)[nH]1)C(=O)Nc1ccc(C(C)=O)cc1 (centres undefined) | 10.9% (inactive)
CCOC(=O)C(NCc1ccccc1OC)(NC(C)=O)C(F)(F)F (centres undefined) | -3.95% (inactive)
COCCSc1nnc(NC(=O)c2ccc(OC)c([N+](=O)[O-])c2)s1 | -5.62% (inactive)
CCOC(=O)C(C)Sc1nnc(NC(=O)c2cccc([N+](=O)[O-])c2C)s1 (centres undefined) | 27% (inactive)
O=C(NCc1cccs1)c1cccc(S(=O)(=O)N2CCCCC2)c1 | -1.3% (inactive)
O=[N+]([O-])c1cccc(N=NN(CCO)c2cccc([N+](=O)[O-])c2)c1 | 7.57% (inactive)
Cc1ccc(NC(=O)c2cncc(Br)c2)c([N+](=O)[O-])c1 | 5.6% (inactive)
OCCNc1nc(-c2ccccc2)nc2c1oc1ccccc12 | 1.56% (inactive)
N/C(=N\S(=O)(=O)c1ccc(Cl)cc1)N1CCOCC1 | -5.14% (inactive)
CN(C)C(=O)c1nnsc1Sc1ccc(Cl)cc1 | -1.74% (inactive)
O=C(Nc1ccccc1)c1nnsc1S(=O)c1ccc(Cl)cc1 (centres undefined) | 47.2% (inactive)
CCCNC(=O)NS(=O)(=O)c1ccc(Cl)cc1 | -12.9% (inactive)
CCCNC(=O)c1nnsc1Sc1ccc(Cl)cc1 | 18.6% (inactive)
O=C(c1ccc(S(=O)(=O)c2ccc(Cl)cc2)cc1)N1CCOCC1 | -6.61% (inactive)

Compound | inhibition
CNC(=O)c1nnsc1S(=O)c1ccc(Cl)cc1 (centres undefined) | 78.9% (inactive)
O=C(Nc1ccccc1)c1nnsc1S(=O)(=O)c1ccc(Cl)cc1 | 2.07% (inactive)
CNC(=O)CCC(=O)Nc1ccc(C)cc1 | -1.09% (inactive)
COc1ccc(C2C(C(=O)O)CCC(=O)N2c2ccc(C)cc2)cc1OC (centres undefined) | -2.58% (inactive)
C=C(C)Cn1c(SCCCO)nc2c1c(=O)[nH]c(=O)n2C | -7.43% (inactive)
O=C(NC1CC1)C1=COCCO1 | -8.37% (inactive)
O=C(Nc1ccccc1N1CCOCC1)c1cc(F)cc(F)c1 | -4.82% (inactive)
N#Cc1cc(C(=O)c2cc(Cl)ccc2O)cn(-c2ccccc2)c1=O | -3.03% (inactive)
Cc1ccc(C(=O)NNC(=O)Cn2nnc3ccccc32)cc1 | -15.4% (inactive)
CN1CCN(C(=O)c2cnn(-c3ccccc3)c2NC(=O)c2ccccc2)CC1 | -6.4% (inactive)
O=C(N/N=C/c1cccc([N+](=O)[O-])c1)c1cccs1 | 4.78% (inactive)
COc1ccc(C(C)=O)cc1COC(=O)c1ccc(S(=O)(=O)N(C)C)cc1 | -3.54% (inactive)
O=C(Nc1ccn(Cc2c(F)c(F)cc(F)c2F)n1)c1cccc(Cn2cc([N+](=O)[O-])cn2)c1 | 2.31% (inactive)
CC1=C(C(=O)N2CCOCC2)C(c2c(F)cccc2F)NC(=O)N1 (centres undefined) | -2.62% (inactive)
CCOC(=O)C1CCCN(S(=O)(=O)c2ccc(S(N)(=O)=O)cc2)C1 (centres undefined) | -2.7% (inactive)
Cc1nnsc1-c1c(C(=O)N2CCOCC2)c(C)nn1-c1ccc(Cl)cc1 | 3.63% (inactive)
O=C(c1cc(Cl)ccc1Cl)N1CCOCC1 | -11% (inactive)
Cc1c(C(=O)Nc2cccc(S(=O)(=O)N3CCCC3)c2)oc2ccccc12 | 0.77% (inactive)
CCC(CC)C(=O)Nc1cccc(C(=O)Nc2ccc3c(c2)OCO3)c1 | 0.36% (inactive)
CC1CC(C)CN(C(=O)c2ccc3c(c2)N(Cc2ccccc2)CCS3)C1 (centres undefined) | 8.05% (inactive)
CC1Cc2ccccc2N1C(=O)Cn1c(=O)cc(O)c2ccccc21 (centres undefined) | -9.25% (inactive)
O=C(CSc1nc2ccccc2[nH]1)Nc1nc(-c2cccc(Br)c2)cs1 | 9.78% (inactive)
CCCCn1c(SCC(=O)Nc2nccs2)nc2ccccc2c1=O | -6.31% (inactive)
CN(C)CCCn1c(SCC(=O)N2c3ccccc3Sc3ccccc32)nc2ccccc2c1=O | 0.3% (inactive)

Compound | inhibition
COCCCn1c(SCC(=O)Nc2ccc(C)cc2)nc2ccccc2c1=O | -3.97% (inactive)
CC(=O)c1nnn(-c2ccc([N+](=O)[O-])cc2)c1C | -0.32% (inactive)
c1ccc2c(-c3cn4ccccc4n3)c[nH]c2c1 | -5.8% (inactive)
O=C1CC(=C2c3ccccc3-c3ccccc32)C(=O)N1CCCCN1CCN(c2ccccc2)CC1 | 8.38% (inactive)
O=C1CC(=C(c2ccccc2)c2ccccc2)C(=O)N1CCN1CCN(c2cccc(Cl)c2)CC1 | 5.45% (inactive)
Cc1ccccc1N1CCN(CCCN2C(=O)CC(=C(c3ccccc3)c3ccccc3)C2=O)CC1 | 0.08% (inactive)
O=C1CC(=C(c2ccccc2)c2ccccc2)C(=O)N1CCCN1CCN(c2cccc(Cl)c2)CC1 | 12.8% (inactive)
COc1cccc(C2C(C(=O)c3cccs3)=C(O)C(=O)N2CCN(C)C)c1OC (centres undefined) | -9.59% (inactive)
Cc1ccc(NP(=O)(Nc2ccc(C)cc2)Oc2ccccc2)cc1 | 5.95% (inactive)
O=C(NCc1ccccc1Cl)C1CCCN(c2nc3ccsc3c(=O)s2)C1 (centres undefined) | 1.18% (inactive)
NC(=O)c1nsc(C(=O)N(CC(=O)NCc2ccc3c(c2)OCO3)C2CCCC2)c1N | 0.67% (inactive)
C=CCNC(=O)/C(C#N)=C/c1c(C)nn(-c2ccc(Cl)cc2)c1Cl | 4.6% (inactive)
CC(=O)NC(Cc1ccccc1)C(=O)OCC(=O)c1ccc(Br)cc1 (centres undefined) | -1.27% (inactive)
O=C(CC(Nc1ccccc1Cl)C(=O)OCC(=O)c1cccs1)c1ccccc1 (centres undefined) | -5.28% (inactive)
COc1ccccc1NC(CC(=O)c1ccccc1)C(=O)OCC(=O)c1ccc(F)cc1 (centres undefined) | 78.2% (inactive)
O=C(CC(Nc1cccc(Cl)c1Cl)C(=O)OCC(=O)c1cccs1)c1ccccc1 (centres undefined) | -5.78% (inactive)
Cc1ccc(C(=O)NCCCN2CCOCC2)cc1 | 3.65% (inactive)
COc1ccc2c(c1)S/C(=C\C(=O)c1ccncc1)N2C | 0.94% (inactive)
COC(=O)c1ccc2c(c1)N(Cc1nc(-c3cccc(C)c3)oc1C)C(=O)C1CCCN21 (centres undefined) | 8.29% (inactive)
Cc1ccc(/C=C/C(=O)c2nc3ccccc3[nH]2)cc1 | 0.43% (inactive)
O=C(/C=C/c1ccc(Cl)cc1Cl)c1nc2ccccc2[nH]1 | 0.46% (inactive)
C/C(=N/NC(=O)CNC(=O)c1cccnc1)c1ccco1 | 7.49% (inactive)
COc1cccc(CNC(=O)C2CCN(S(=O)(=O)c3c(C)nn(C)c3C)CC2)c1 | -0.47% (inactive)
O=C(c1ccc2c3c(cccc13)CC2)C1CCCN(Cc2ccncc2)C1 (centres undefined) | 3.23% (inactive)

Compound | inhibition
O=C(c1ccc2c3c(cccc13)CC2)C1CCCN(Cc2ncc[nH]2)C1 (centres undefined) | -5.62% (inactive)
O=C(N/N=C1\CC2CC=CC12)c1ccc(Br)cc1 (centres undefined) | -7.43% (inactive)
Cc1ccc2cc(CN(CC3CCCO3)S(=O)(=O)c3ccc4c(c3)OCCO4)c(=O)[nH]c2c1C (centres undefined) | 9.1% (inactive)
Nc1n[nH]c(N)c1N=Nc1ccc(Cl)cc1 | 1.65% (inactive)
COC(=O)c1ccccc1N=Nc1c(N)n[nH]c1N | -10.6% (inactive)
Nc1n[nH]c(N)c1N=Nc1cccc(F)c1 | 0.51% (inactive)
Cc1ccc(-c2[nH]nc(N)c2N=Nc2cccc(Cl)c2C)cc1 | 0.18% (inactive)
CCn1cc(C2=NC(C(C)C)CO2)c2ccccc21 (centres undefined) | 5.08% (inactive)
CCOc1ccc(OCC)c(NC(=O)Nc2ccc3c(c2)N(C)C(=O)CS3)c1 | 1.8% (inactive)
O=C(O)c1cc(NC(=O)C2CCCO2)cc(NC(=O)C2CCCO2)c1 (centres undefined) | -1.59% (inactive)
CC1(C)CC(=O)C(/C=N/n2c(C(F)(F)F)nc3ccccc3c2=O)=C(O)C1 | 13.1% (inactive)
O=C(CSc1nnc(-c2ccccc2F)n1C1CCCCC1)N1CCCC1 | -3.16% (inactive)
OC(COCc1ccc(Cl)cc1)CN1CCN(c2ccccn2)CC1 (centres undefined) | 6.32% (inactive)
OC(COC(c1ccccc1)c1ccccc1)CN1CCN(c2ccccn2)CC1 (centres undefined) | 3.57% (inactive)
OC(CN1CCN(c2ccccn2)CC1)Cn1c2ccccc2c2ccccc21 (centres undefined) | 34.8% (inactive)
Cc1cc(C)c(OCC(O)CN2CCN(c3ccccn3)CC2)c(C)c1 (centres undefined) | -4.16% (inactive)
CC(C)C1=C2CCCCC2NC(=O)N1 (centres undefined) | -3.19% (inactive)
O=C(CN1CCSC1=NCc1ccccc1)c1ccccc1 | 0.24% (inactive)
Cc1ccc(C(=O)CSc2nc(-c3ccccc3)ccc2C#N)cc1 | 4.37% (inactive)
Cc1nc(SCC(=O)c2cc3ccccc3oc2=O)c(C#N)c(C)c1C(=O)Nc1ccccc1 | 1.89% (inactive)
Cc1nc(SCC(=O)OCc2ccccc2)c(C#N)c(-c2ccccc2)c1C(=O)Nc1ccccc1 | 1.59% (inactive)
N#Cc1ccc(-c2ccccc2)nc1SCC(=O)c1cccc(Cl)c1 | 12.6% (inactive)
